The experiment deals with Shiga toxin 2 (Escherichia coli O157:H7) (UniProt P09385+P09386). The experiment in a line: E. coli 0.157:H7 Shiga Toxin SOP - stx2 screening assay. Type of experiment: functional. Also on record: scale not given: direction of the effect not stated beside the values. Particulars: 30 µM.
On to `Cc1ccc(CN2CC3(CCN(C(=O)c4cscn4)C3)C2)s1`, for which the Percent Effect is -39.3%.
With `CC(C)n1cc(CN2CCCN(C(=O)c3ccc[nH]3)CC2)cn1`, the Percent Effect was -5.02%.
In the case of `CC(=O)N1CCCC(Cc2cncc(Br)c2)CC1` (stereo not given), the Percent Effect was -11%.
Consider `Cc1cc(C)n(CC(=O)N2CCC(c3nc(C)no3)CC2)n1`, for which the Percent Effect is 3.16%.
As for `Cc1cccc(NS(=O)(=O)c2cc(C(=O)O)oc2C)c1Cl`, the figure is 8.36%.

Source of the values: ChEMBL document CHEMBL3988442, “University of Dundee, Small-Polar-MMV Screening Library” (2021).
